Test results published in paper PMC7862700, “An all-to-all approach to the identification of sequence-specific readers for epigenetic DNA modifications on cytosine”.

Assays:
Experiment in all cases: DAPPL (digital affinity profiling via proximity ligation, sequencing); 10 mM Tris-HCl pH 7.5, 50 mM NaCl, 1 mM DTT, 4% glycerol, room temperature, 30 min; GST-TFs on glutathione beads, 16-mer random dsDNA library, 0.1% formaldehyde crosslink after washing; high values mean tight binding
FLI1 = molecular target: T1, FLI1 (Homo sapiens, UniProt Q01543 1-452); details: protein: recombinant; tags: N-terminal GST; dsDNA, one strand shown
T1 sequence: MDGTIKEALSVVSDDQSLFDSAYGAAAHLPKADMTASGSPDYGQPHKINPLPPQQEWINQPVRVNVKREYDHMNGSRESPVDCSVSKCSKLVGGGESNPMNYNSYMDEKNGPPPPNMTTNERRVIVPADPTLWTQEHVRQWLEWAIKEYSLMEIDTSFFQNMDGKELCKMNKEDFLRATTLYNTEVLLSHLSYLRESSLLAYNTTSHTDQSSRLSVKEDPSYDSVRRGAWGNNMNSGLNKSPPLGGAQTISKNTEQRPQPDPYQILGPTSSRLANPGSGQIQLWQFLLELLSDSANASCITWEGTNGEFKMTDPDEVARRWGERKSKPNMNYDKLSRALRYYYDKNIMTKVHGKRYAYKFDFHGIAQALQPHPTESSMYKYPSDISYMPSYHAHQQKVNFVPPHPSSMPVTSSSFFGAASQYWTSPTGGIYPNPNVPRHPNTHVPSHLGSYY
Procedure, shortened: (§1)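 After expression in yeast as GST fusions, human transcription factors were bound to glutathione beads, DNA-barcoded and mixed with a tag-only sample. The pools were incubated with 200 nmole of a 16-mer random double-stranded DNA library in Tris/NaCl/DTT/glycerol buffer (30 min, room temperature), washed and crosslinked with 0.1% formaldehyde. Proximity ligation with BsaI/T4 ligase ran for 1 h at 37 °C, before PCR amplification and sequencing on an Illumina NextSeq500. Binding signal is a hexamer's read frequency for a factor divided by its frequency for the tag-only sample.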

GABPA = molecular target: T2, GABPA (Homo sapiens, UniProt Q06546 1-454); details: protein: recombinant; tags: N-terminal GST; dsDNA, one strand shown
T2 sequence: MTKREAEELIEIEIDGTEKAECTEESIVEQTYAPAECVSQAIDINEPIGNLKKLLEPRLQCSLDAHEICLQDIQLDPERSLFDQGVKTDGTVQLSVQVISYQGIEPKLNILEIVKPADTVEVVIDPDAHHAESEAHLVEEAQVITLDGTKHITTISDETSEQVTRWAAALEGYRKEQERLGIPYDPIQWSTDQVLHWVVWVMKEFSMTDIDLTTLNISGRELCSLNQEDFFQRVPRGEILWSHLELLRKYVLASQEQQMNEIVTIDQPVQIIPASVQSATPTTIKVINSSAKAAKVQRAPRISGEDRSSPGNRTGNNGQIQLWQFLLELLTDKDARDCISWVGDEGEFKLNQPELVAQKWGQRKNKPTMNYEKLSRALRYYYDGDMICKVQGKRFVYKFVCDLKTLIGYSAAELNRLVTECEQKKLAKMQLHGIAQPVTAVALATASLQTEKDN
Procedure, shortened: as §1

ERG = molecular target: T3, ERG (Homo sapiens, UniProt P11308 1-479); details: protein: recombinant; tags: N-terminal GST; dsDNA, one strand shown
T3 sequence: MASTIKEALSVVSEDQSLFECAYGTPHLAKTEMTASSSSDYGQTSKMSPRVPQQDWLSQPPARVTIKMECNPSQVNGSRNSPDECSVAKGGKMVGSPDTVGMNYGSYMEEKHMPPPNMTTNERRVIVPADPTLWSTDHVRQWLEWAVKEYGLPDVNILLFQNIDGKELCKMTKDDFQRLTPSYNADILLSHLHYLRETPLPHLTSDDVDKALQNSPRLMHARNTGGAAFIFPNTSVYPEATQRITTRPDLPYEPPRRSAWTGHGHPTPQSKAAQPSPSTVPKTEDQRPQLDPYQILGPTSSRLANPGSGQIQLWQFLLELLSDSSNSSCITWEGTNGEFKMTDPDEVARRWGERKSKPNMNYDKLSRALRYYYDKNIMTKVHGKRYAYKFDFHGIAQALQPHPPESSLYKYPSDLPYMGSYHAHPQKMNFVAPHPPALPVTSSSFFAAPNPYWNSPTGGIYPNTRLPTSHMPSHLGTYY
Procedure, shortened: as §1

ELF1 = ELF1 (Homo sapiens, UniProt P32519 1-619); details: protein: recombinant; tags: N-terminal GST; dsDNA, one strand shown
ELF1, sequence (P32519 whole entry): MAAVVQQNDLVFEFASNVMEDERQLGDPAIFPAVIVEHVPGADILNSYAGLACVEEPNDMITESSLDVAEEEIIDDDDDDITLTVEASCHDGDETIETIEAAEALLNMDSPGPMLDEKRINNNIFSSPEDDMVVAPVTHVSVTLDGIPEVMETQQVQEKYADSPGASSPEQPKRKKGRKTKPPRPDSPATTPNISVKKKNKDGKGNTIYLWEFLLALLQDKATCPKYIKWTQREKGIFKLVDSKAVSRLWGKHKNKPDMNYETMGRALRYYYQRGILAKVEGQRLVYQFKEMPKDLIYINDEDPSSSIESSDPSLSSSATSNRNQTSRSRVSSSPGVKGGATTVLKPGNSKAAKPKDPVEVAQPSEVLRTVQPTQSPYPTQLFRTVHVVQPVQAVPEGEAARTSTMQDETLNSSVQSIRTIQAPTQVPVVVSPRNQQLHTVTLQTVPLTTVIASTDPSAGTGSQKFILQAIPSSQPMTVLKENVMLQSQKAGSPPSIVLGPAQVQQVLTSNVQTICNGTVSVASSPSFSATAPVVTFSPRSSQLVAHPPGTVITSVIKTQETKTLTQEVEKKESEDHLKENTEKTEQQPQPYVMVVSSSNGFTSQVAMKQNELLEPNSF
Procedure, shortened: as §1

EHF = molecular target: T4, EHF (Homo sapiens, UniProt Q9NZC4 1-300); details: protein: recombinant; tags: N-terminal GST; dsDNA, one strand shown
T4 sequence: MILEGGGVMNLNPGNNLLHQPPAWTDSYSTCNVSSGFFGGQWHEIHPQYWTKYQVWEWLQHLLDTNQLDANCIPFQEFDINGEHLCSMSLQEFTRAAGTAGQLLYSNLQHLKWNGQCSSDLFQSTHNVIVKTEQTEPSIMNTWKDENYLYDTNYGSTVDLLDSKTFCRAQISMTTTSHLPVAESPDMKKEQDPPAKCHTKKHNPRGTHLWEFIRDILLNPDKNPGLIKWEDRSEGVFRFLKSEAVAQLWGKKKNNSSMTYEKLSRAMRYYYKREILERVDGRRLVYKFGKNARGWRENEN
Procedure, shortened: as §1

SPI1 = SPI1 (Homo sapiens, UniProt P17947 1-270); details: protein: recombinant; tags: N-terminal GST; dsDNA, one strand shown
Procedure, shortened: as §1

SPIB = SPIB (Homo sapiens, UniProt Q01892 1-262); details: protein: recombinant; tags: N-terminal GST; dsDNA, one strand shown
SPIB, sequence (Q01892 whole entry): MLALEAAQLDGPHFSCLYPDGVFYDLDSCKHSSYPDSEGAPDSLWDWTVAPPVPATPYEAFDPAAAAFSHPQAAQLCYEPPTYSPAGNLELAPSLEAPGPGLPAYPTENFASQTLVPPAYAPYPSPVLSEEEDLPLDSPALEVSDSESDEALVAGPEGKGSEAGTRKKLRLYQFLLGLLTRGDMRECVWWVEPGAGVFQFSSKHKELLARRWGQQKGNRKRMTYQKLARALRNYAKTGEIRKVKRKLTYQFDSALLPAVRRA
Procedure, shortened: as §1

ELK3 = molecular target: T5, ELK3 (Homo sapiens, UniProt P41970 1-407); details: protein: recombinant; tags: N-terminal GST; dsDNA, one strand shown
T5 sequence: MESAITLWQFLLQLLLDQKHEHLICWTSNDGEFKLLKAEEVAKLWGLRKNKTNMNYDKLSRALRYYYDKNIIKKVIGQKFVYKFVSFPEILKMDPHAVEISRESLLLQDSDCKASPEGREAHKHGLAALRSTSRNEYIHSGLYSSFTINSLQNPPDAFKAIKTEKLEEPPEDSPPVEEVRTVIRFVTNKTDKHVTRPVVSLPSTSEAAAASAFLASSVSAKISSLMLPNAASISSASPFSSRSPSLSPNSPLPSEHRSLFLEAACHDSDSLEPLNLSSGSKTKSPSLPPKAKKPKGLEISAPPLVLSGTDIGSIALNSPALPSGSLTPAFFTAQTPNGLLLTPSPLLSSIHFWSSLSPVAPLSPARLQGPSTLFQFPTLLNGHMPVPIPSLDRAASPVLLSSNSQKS
Procedure, shortened: as §1

FEV = molecular target: T6, FEV (Homo sapiens, UniProt Q99581 1-238); details: protein: recombinant; tags: N-terminal GST; dsDNA, one strand shown
T6 sequence: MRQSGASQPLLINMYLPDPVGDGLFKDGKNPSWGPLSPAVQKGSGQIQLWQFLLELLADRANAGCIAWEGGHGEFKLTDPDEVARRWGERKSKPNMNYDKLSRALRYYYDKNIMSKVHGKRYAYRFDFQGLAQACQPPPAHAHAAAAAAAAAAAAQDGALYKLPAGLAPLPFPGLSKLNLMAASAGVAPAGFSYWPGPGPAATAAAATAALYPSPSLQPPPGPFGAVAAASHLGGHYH
Procedure, shortened: as §1

ETV5 = ETV5 (Homo sapiens, UniProt P41161 1-510); details: protein: recombinant; tags: N-terminal GST; dsDNA, one strand shown
ETV5, sequence (P41161 whole entry): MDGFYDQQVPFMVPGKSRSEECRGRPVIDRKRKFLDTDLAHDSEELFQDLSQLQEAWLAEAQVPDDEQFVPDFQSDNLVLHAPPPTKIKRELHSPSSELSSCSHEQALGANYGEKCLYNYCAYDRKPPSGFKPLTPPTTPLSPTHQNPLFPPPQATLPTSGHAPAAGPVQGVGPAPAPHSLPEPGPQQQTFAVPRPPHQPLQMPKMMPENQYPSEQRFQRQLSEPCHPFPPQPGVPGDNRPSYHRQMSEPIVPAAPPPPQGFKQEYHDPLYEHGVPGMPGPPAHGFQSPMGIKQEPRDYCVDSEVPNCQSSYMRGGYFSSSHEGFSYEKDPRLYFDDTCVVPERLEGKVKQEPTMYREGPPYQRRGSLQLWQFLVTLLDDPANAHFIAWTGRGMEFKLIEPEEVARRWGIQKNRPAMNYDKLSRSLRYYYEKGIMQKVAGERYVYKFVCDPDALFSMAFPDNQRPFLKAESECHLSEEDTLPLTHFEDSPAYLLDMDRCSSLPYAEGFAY
Procedure, shortened: as §1

HSF1 = HSF1 (Homo sapiens, UniProt Q00613 1-529); details: protein: recombinant; tags: N-terminal GST; chain copies: 3; dsDNA, one strand shown
HSF1, sequence (Q00613 whole entry): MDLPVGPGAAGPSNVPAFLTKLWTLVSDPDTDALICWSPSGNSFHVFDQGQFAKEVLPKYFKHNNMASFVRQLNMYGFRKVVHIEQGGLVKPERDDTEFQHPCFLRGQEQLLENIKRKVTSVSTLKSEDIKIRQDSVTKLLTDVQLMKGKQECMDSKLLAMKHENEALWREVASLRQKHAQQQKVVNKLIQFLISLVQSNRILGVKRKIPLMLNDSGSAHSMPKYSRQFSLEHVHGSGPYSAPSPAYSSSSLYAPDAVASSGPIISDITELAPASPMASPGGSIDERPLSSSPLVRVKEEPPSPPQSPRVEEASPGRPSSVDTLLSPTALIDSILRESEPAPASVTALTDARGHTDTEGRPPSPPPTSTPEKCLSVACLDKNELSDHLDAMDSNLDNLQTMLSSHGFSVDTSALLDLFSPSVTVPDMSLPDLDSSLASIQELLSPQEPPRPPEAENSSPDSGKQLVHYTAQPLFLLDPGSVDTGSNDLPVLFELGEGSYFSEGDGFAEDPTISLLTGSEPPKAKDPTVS
Procedure, shortened: as §1

SPIC = molecular target: T7, SPIC (Homo sapiens, UniProt Q8N5J4 1-248); details: protein: recombinant; tags: N-terminal GST; dsDNA, one strand shown
T7 sequence: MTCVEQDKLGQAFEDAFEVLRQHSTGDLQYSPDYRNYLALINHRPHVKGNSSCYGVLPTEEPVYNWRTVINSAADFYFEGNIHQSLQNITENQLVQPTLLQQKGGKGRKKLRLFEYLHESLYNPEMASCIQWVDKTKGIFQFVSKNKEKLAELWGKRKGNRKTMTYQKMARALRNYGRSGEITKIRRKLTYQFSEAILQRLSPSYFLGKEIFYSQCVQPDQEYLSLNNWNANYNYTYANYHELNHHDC
Procedure, shortened: as §1

ELF4 = ELF4 (Homo sapiens, UniProt Q99607 1-663); details: protein: recombinant; tags: N-terminal GST; dsDNA, one strand shown
ELF4, sequence (Q99607 whole entry): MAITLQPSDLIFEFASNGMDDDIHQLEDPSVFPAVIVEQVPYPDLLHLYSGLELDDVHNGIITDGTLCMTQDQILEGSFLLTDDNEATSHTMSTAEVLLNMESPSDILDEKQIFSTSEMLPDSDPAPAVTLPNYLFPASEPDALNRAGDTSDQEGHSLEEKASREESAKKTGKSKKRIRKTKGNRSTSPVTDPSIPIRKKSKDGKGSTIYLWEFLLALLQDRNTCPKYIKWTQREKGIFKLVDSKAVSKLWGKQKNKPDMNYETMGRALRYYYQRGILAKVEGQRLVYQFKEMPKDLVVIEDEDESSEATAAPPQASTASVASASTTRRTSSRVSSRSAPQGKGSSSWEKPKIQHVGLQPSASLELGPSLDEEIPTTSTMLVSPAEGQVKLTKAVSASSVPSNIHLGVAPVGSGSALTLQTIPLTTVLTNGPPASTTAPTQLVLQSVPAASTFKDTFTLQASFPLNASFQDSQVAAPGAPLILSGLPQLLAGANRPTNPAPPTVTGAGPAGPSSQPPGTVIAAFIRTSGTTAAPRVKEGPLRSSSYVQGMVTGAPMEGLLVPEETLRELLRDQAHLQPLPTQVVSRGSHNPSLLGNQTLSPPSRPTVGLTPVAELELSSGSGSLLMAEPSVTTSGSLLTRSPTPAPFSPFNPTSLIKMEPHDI
Procedure, shortened: as §1

ELK4 = molecular target: T8, ELK4 (Homo sapiens, UniProt P28324-2 1-405); details: protein: recombinant; tags: N-terminal GST; dsDNA, one strand shown
T8 sequence: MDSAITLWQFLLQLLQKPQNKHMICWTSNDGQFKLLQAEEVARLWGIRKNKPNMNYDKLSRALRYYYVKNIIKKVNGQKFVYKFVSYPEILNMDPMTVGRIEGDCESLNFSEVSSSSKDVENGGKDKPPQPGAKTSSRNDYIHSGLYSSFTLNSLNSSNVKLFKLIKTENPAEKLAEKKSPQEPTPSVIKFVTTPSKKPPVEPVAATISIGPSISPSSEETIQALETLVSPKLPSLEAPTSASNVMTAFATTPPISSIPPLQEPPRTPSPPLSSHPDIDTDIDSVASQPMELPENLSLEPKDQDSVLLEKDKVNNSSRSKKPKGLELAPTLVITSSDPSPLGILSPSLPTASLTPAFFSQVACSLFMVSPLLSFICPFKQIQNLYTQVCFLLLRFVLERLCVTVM
Procedure, shortened: as §1

ETV2 = molecular target: T9, ETV2 (Homo sapiens, UniProt O00321 1-342); details: protein: recombinant; tags: N-terminal GST; dsDNA, one strand shown
T9 sequence: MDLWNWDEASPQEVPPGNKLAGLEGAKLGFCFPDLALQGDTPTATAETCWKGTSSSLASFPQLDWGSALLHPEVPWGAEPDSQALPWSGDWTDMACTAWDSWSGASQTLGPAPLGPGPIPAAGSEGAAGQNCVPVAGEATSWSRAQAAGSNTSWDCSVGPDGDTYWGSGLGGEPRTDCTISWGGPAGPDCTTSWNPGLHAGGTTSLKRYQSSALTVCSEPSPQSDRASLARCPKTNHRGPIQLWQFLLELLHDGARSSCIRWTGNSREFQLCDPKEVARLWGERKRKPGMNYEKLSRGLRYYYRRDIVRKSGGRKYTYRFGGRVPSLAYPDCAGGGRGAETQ
Procedure, shortened: as §1

ELF3 = molecular target: T10, ELF3 (Homo sapiens, UniProt P78545 1-371); details: protein: recombinant; tags: N-terminal GST; dsDNA, one strand shown
T10 sequence: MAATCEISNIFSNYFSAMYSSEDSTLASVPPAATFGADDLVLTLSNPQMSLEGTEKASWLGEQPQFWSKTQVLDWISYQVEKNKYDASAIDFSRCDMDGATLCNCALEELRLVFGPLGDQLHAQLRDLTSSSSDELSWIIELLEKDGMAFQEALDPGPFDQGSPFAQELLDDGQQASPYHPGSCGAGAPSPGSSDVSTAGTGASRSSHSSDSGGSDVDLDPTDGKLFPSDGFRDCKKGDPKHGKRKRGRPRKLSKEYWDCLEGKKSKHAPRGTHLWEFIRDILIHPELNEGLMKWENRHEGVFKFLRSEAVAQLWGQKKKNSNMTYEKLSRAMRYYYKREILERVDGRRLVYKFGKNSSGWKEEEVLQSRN
Procedure, shortened: as §1

CRX = CRX (Homo sapiens, UniProt O43186 1-299); details: protein: recombinant; tags: N-terminal GST; dsDNA, one strand shown
CRX, sequence (O43186 whole entry): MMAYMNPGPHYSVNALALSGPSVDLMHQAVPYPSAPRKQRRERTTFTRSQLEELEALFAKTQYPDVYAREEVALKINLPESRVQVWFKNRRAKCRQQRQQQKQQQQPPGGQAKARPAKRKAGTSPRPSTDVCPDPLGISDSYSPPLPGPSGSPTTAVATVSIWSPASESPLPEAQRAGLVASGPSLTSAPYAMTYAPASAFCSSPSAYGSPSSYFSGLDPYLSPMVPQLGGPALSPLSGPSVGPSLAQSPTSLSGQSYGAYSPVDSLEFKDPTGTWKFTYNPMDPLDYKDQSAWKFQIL
Procedure, shortened: as §1

ETV1 = ETV1 (Homo sapiens, UniProt P50549 1-477); details: protein: recombinant; tags: N-terminal GST; dsDNA, one strand shown
ETV1, sequence (P50549 whole entry): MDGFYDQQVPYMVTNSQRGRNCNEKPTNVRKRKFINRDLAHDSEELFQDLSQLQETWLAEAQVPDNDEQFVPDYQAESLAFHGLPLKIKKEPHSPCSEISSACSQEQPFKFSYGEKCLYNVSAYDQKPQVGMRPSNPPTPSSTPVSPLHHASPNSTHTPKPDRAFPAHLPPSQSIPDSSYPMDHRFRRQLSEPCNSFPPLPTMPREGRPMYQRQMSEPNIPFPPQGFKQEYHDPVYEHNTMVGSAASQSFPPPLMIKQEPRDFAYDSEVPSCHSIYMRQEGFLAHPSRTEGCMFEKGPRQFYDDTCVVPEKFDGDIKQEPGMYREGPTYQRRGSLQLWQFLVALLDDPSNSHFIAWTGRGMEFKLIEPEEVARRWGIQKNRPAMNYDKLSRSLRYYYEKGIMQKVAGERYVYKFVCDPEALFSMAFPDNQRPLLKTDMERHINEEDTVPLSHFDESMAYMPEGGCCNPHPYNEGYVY
Procedure, shortened: as §1

**Q.** For GGGTTT, which binding signal (FLI1) is on record?
**A.** 1.17 fold enrichment (6-mer frequency, TF over GST control)

**Q.** What about the binding signal (GABPA) of the same sequence?
**A.** 1.1 fold enrichment (6-mer frequency, TF over GST control)

**Q.** And the binding signal (ERG)?
**A.** 1.1 fold enrichment (6-mer frequency, TF over GST control)

**Q.** And the binding signal (ELF1)?
**A.** 1.1 fold enrichment (6-mer frequency, TF over GST control)

**Q.** And the binding signal (EHF)?
**A.** 1.11 fold enrichment (6-mer frequency, TF over GST control)

**Q.** And the binding signal (SPI1)?
**A.** 1.05 fold enrichment (6-mer frequency, TF over GST control)

**Q.** What about the binding signal (SPIB) of the same sequence?
**A.** 1.05 fold enrichment (6-mer frequency, TF over GST control)

**Q.** What about the binding signal (ELK3) of the same sequence?
**A.** 1.03 fold enrichment (6-mer frequency, TF over GST control)

**Q.** What about the binding signal (FEV) of the same sequence?
**A.** 1.06 fold enrichment (6-mer frequency, TF over GST control)

**Q.** And the binding signal (ETV5)?
**A.** 1.08 fold enrichment (6-mer frequency, TF over GST control)

**Q.** And the binding signal (HSF1)?
**A.** 1.12 fold enrichment (6-mer frequency, TF over GST control)

**Q.** What about the binding signal (SPIC) of the same sequence?
**A.** 1.16 fold enrichment (6-mer frequency, TF over GST control)

**Q.** What about the binding signal (ELF4) of the same sequence?
**A.** 1.2 fold enrichment (6-mer frequency, TF over GST control)

**Q.** And the binding signal (ELK4)?
**A.** 1.12 fold enrichment (6-mer frequency, TF over GST control)

**Q.** And the binding signal (ETV2)?
**A.** 1.33 fold enrichment (6-mer frequency, TF over GST control)

**Q.** What about the binding signal (ELF3) of the same sequence?
**A.** 1.05 fold enrichment (6-mer frequency, TF over GST control)

**Q.** What about the binding signal (CRX) of the same sequence?
**A.** 1.25 fold enrichment (6-mer frequency, TF over GST control)

**Q.** What about the binding signal (ETV1) of the same sequence?
**A.** 1.1 fold enrichment (6-mer frequency, TF over GST control)
